Test results reported in PubChem BioAssay (NCI).
The panel holds about 79,000 compounds, 15% with a hit somewhere; the sample as a whole holds those more often. A number with no mark means an inactive call. Activity calls are given as the source filed them. Rule as the data show it: active = growth inhibition above about 70%; inactive = the rest.

Experiments:
[1] = NCI Yeast Anticancer Drug Screen. Data for the rad50 strain (AID 155);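 also: 0% = growth of vehicle-only cultures of the same strain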; details: S. cerevisiae rad50 strain growth inhibition, stronger effect = higher value
How it was run: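 Cells are treated with compound, grown, and their growth is then scored against vehicle-only cultures of the same repair-deficient yeast strain.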

[2] = NCI Yeast Anticancer Drug Screen. Data for the mec2-1 strain (AID 157); details: S. cerevisiae mec2-1 strain, stronger effect = higher value
How it was run: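 Compounds were applied to mec2-1 yeast cells. Their growth was then compared with that of vehicle-treated cultures to give growth inhibition.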

[3] = NCI Yeast Anticancer Drug Screen. Data for the sgs1 mgt1 strain (AID 161);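 also: 0% = growth of cultures given vehicle only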; details: S. cerevisiae sgs1 mgt1 strain, stronger effect = higher value
How it was run: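 Percent growth inhibition was derived by comparing compound-exposed mutant yeast with vehicle-exposed cultures. The strain carries alterations in DNA damage repair.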

[4] = NCI Yeast Anticancer Drug Screen. Data for the cln2 rad14 strain (AID 165);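 also: 0% = growth equal to vehicle treated cultures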; details: S. cerevisiae cln2 rad14 strain, stronger effect = higher value
How it was run: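 Strain: cln2 rad14 yeast, altered in cell cycle control and DNA damage repair. Read-out: growth inhibition vs vehicle.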

[5] = NCI Yeast Anticancer Drug Screen. Data for the bub3 strain (AID 167); details: S. cerevisiae bub3 mutant strain, stronger effect = higher value
How it was run: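 Part of a panel of yeast mutants defective in DNA damage repair or cell cycle regulation. Each strain is grown with compound, and inhibition is calculated relative to solvent-treated cultures.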

[6] = NCI Yeast Anticancer Drug Screen. Data for the mlh1 rad18 strain (AID 175); details: S. cerevisiae mlh1 rad18 strain growth inhibition, stronger effect = higher value
How it was run: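 A repair-deficient yeast strain is exposed to test compound, and growth is scored relative to vehicle-treated controls.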

[7] = at 5.0 µM (retest, dose inferred, filed as 0.5)
[8] = at 50.0 µM (retest, dose inferred, filed as 5.0)

Compound	growth inhibition [1, 7]	growth inhibition [1, 8]	growth inhibition ([1]; at 50.0 µM)	growth inhibition [2, 7]	growth inhibition [2, 8]	growth inhibition ([2]; at 50.0 µM)	growth inhibition [3, 7]	growth inhibition [3, 8]	growth inhibition ([3]; at 50.0 µM)	growth inhibition [4, 7]	growth inhibition [4, 8]	growth inhibition ([4]; at 50.0 µM)	growth inhibition [5, 7]	growth inhibition [5, 8]	growth inhibition ([5]; at 50.0 µM)	growth inhibition [6, 7]	growth inhibition [6, 8]	growth inhibition ([6]; at 50.0 µM)
CCc1[nH]c2ccccc2c1C(c1c(CC)[nH]c2ccccc12)C1CCCCC1=O (configuration not stated)	1%	91% (active)	93.2% (active)	-8%	97% (active)	88.8% (active)	-10%	96% (active)	92.2% (active)	0%	95% (active)	95.2% (active)	0%	95% (active)	79.8% (active)	-9%	97% (active)	95.6% (active)
Cc1ccccc1NC(=S)N/N=C(/c1ccccc1)c1ccccn1	5%	94% (active)	53.9%	-17%	92% (active)	61%	26%	92% (active)	69.7%	-38%	91% (active)	68.4%	-47%	92% (active)	76.3% (active)	26%	92% (active)	75.4% (active)
Cc1ccc(C(CN)(CCBr)c2ccc(C)cc2)cc1	63%	99% (active)	99.5% (active)	50%	98% (active)	99.5% (active)	59%	99% (active)	99.7% (active)	19%	90% (active)	99.4% (active)	36%	91% (active)	99% (active)	92% (active)	98% (active)	99.5% (active)
CN(C)c1nc(Cl)nc2c1ncn2C1OCC(O)C(O)C1O (configuration not stated)	-4%	3%	10.7%	-8%	4%	22%	9%	7%	5.05%	1%	-6%	1.25%	-1%	-7%	-5.1%	11%	11%	42.5%
[O-][n+]1c(-c2ccccc2)c(Cl)c(-c2ccccc2)n1O	4%	75% (active)	86.3% (active)	0%	94% (active)	97% (active)	4%	92% (active)	97.6% (active)	0%	53%	92.7% (active)	8%	96% (active)	97.8% (active)	4%	95% (active)	97.5% (active)
COC(=O)C1C(O)C(C)C(=O)C(C)/C=C\C=C(C)C(=O)Nc2c(C)c(OC(C)=O)c3c(c2O)C(=O)C(C)=C2OCOC(=C23)C(C)=CC(C)(O)C(O)C(C)C1O (configuration not stated)	9%	52%	88.1% (active)	-3%	77% (active)	88.8% (active)	0%	59%	92.2% (active)	9%	75% (active)	75.6% (active)	-4%	76% (active)	87.3% (active)	-19%	68%	81% (active)
OC(Cc1cccnc1)(c1ccccc1)c1ccc(Cl)cc1 (configuration not stated)	-7%	69%	97.5% (active)	-3%	80% (active)	98% (active)	6%	79% (active)	97.3% (active)	-1%	64%	94.2% (active)	-3%	77% (active)	97.2% (active)	-5%	71% (active)	98% (active)
CC(C)N1C(=O)c2ccccc2S1(Cl)c1ccccc1 (configuration not stated)	2%	0%	97.5% (active)	-6%	6%	96.8% (active)	4%	-3%	94.5% (active)	-2%	2%	88.2% (active)	-7%	-6%	98.5% (active)	-2%	4%	98.3% (active)
CCCCCCCCCCCCNC(=O)c1cc[n+](Cc2ccc(Cl)c(Cl)c2)cc1	99% (active)	98% (active)	99.3% (active)	100% (active)	97% (active)	99.2% (active)	100% (active)	98% (active)	99.1% (active)	88% (active)	98% (active)	97.8% (active)	98% (active)	98% (active)	98.8% (active)	99% (active)	99% (active)	99% (active)
CCCCN(CCCC)CC(O)c1cc(-c2ccc(Cl)cc2)nc2c(Cl)cccc12 (configuration not stated)	1%	6%	99% (active)	-2%	1%	99.5% (active)	1%	12%	99.2% (active)	-3%	-13%	98.5% (active)	-4%	0%	98.8% (active)	-3%	-4%	99.3% (active)
O=C(COc1ccc2ccccc2c1)NC1c2ccccc2Oc2ccccc21	77% (active)	93% (active)	74.2% (active)	91% (active)	97% (active)	17.4%	95% (active)	97% (active)	69.3%	98% (active)	94% (active)	12%	92% (active)	96% (active)	15.6%	82% (active)	96% (active)	63%
CCCCCCCCCCCC[N+](C)(C)C (tested in a mixture with another compound)	-7%	99% (active)	67.9%	5%	99% (active)	93.8% (active)	-4%	98% (active)	49.2%	5%	98% (active)	10.6%	20%	99% (active)	88.5% (active)	0%	98% (active)	64%
O=C(NCCCCC(NC(=O)OCc1ccccc1)C(=O)Nc1ccc(Nc2ccc(NC(=O)C(CCCCNC(=O)OCc3ccccc3)NC(=O)OCc3ccccc3)cc2)cc1)OCc1ccccc1 (configuration not stated)	0%	-12%	99% (active)	-3%	-13%	99.5% (active)	-2%	-29%	99.4% (active)	-1%	0%	87.7% (active)	2%	34%	99.1% (active)	-1%	-12%	98.4% (active)
N#C/C(=C\NC(=S)C(N)=S)c1nc2ccccc2s1	21%	97% (active)	88.1% (active)	28%	99% (active)	90.2% (active)	7%	97% (active)	89.2% (active)	30%	97% (active)	86.9% (active)	22%	98% (active)	87.8% (active)	52%	97% (active)	85.5% (active)
CCOC(=O)/C(=C\c1cccc(C(F)(F)F)c1)P(=O)(OCC)OCC	31%	50%	75.7% (active)	-8%	74% (active)	79% (active)	3%	55%	68.1%	26%	40%	42.1%	27%	85% (active)	71.8% (active)	13%	82% (active)	52.2%
O=C(Nc1ccccc1Cl)c1cccnc1	-146%	-174%	6.55%	-48%	-56%	14.8%	-56%	-70%	9.25%	-48%	-63%	51.6%	-63%	-81%	-7.4%	-112%	-123%	4.45%
CC(=O)OC1CC2Cc3ccccc3C3(O)COC213 (configuration not stated)	-1%	48%	49.2%	6%	75% (active)	45.4%	6%	76% (active)	76.7% (active)	3%	17%	14.1%	-7%	59%	59%	-2%	83% (active)	31.1%
O=C(CNC(=O)OCc1ccccc1)NNc1ccccc1Cl	95% (active)	98% (active)	98.7% (active)	94% (active)	99% (active)	98.5% (active)	98% (active)	99% (active)	97.1% (active)	97% (active)	98% (active)	98.7% (active)	98% (active)	96% (active)	99.2% (active)	98% (active)	99% (active)	99.3% (active)
O=C(CC1Sc2ccccc2NC1=O)Nc1ccc([N+](=O)[O-])cc1[N+](=O)[O-] (configuration not stated)	30%	81% (active)	88% (active)	25%	89% (active)	93.3% (active)	51%	98% (active)	81.8% (active)	34%	62%	28.9%	36%	97% (active)	92% (active)	51%	96% (active)	86.9% (active)
